This note sets out measurements from PubChem BioAssay (Tox21).

Where “and” joins values, the source holds several entries; their conditions need not be identical. Equal values may be shown once. Results filed as inconclusive are left out. Some structures have more than one record in an assay (separate samples or runs), and their calls can disagree. Calls of active or inactive are those of the source. Unless noted, the call rests on the fitted dose curve; in most records, active means well fitted curve in the direction sought with a large enough effect in the repeat runs; inconclusive means weak or mixed curves; inactive means no such curve, though single readings can be large; an effect the other way counts as inactive or inconclusive.

Assay [1] can be described thus: A CellTox Green Cytotoxicity Assay to monitor cytotoxicity in HEK293 cells - 32 hour (AID 1224881). Further: nearly all actives have a fitted effect of over 40% in size. Further: potency means the concentration at half of the fitted maximal effect. In outline: (§1)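 HEK293 cells premixed with CellTox Green dye were seeded at 600 cells/well and left 5 h at 37 C/5% CO2 before pin transfer of 23 nL compound in DMSO. Fluorescence from dye bound to dead-cell DNA was read during 40 h treatment.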
Assay [2] in a line: A CellTox Green Cytotoxicity Assay to monitor cytotoxicity in HepG2 cells - 0 hour (AID 1224882). Further: nearly all actives have a fitted effect of over 35% in size. Further: potency means the concentration at half of the fitted maximal effect. In outline:
(§2)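 HepG2 cells were seeded together with the CellTox Green dye at 600 cells/well, left 5 h at 37 C/5% CO2, then given compounds in DMSO. Fluorescence from dye bound to dead-cell DNA was read repeatedly over 40 h of treatment at 37 C.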

Assay [3] in a line: A CellTox Green Cytotoxicity Assay to monitor cytotoxicity in HepG2 cells - 32 hour (AID 1224883). Further: nearly all actives have a fitted effect of over 50% in size. Further: potency means the concentration at half of the fitted maximal effect. In outline: as §2
Assay [4] is described as follows: A CellTox Green Cytotoxicity Assay to monitor cytotoxicity in HEK293 cells - 8 hour (AID 1224884). Further: nearly all actives have a fitted effect of over 35% in size. Further: potency means the concentration at half of the fitted maximal effect. In outline:
as §1

Assay [5] can be described thus: qHTS RealTime-Glo MT Cell Viability Assay in HEK293 cells - 24 hour (AID 1224886). Further: nearly all actives have a fitted effect of over 50% in size. Further: potency means the concentration at half of the fitted maximal effect. In outline:
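HEK293 cells seeded with NanoLuc/prosubstrate reagent, rested 5 h at 37 C, then dosed and kept at 37 C up to 40 h. Nonlytic real-time luminescence from viable cells read at 0, 8, 16, 24, 32 and 40 h.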
(In general: In qHTS, concentration-response curves come from the screen itself.)

Assay [6] in a line: qHTS RealTime-Glo MT Cell Viability Assay in HEK293 cells - 8 hour (AID 1224887). Further: top concentration of the series differs between compounds; nearly all actives have a fitted effect of over 50% in size. The method in brief: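 HEK293 cells mixed with RealTime-Glo reagents (NanoLuc plus cell-permeant prosubstrate) at 600 cells/well, preincubated 5 h at 37 C/5% CO2, then given 23 nL compound in DMSO. Nonlytic luminescence from viable cells was read at 0, 8, 16, 24, 32 and 40 h.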
Assay [7] can be described thus: A CellTox Green Cytotoxicity Assay to monitor cytotoxicity in HEK293 cells - 16 hour (AID 1224888). Further: nearly all actives have a fitted effect of over 35% in size. The method in brief: as §1
A short description of assay [8]: A CellTox Green Cytotoxicity Assay to monitor cytotoxicity in HepG2 cells - 8 hour (AID 1224890). Further: nearly all actives have a fitted effect of over 45% in size. Further: potency means the concentration at half of the fitted maximal effect. The method in brief:
as §2

A short description of assay [9]: qHTS assay to identify small molecule antagonists of the estrogen receptor alpha (ER-alpha) signaling pathway using the BG1 cell line in the presence of 0.1 nM 17-beta-estradiol - cell viability counter screen (AID 1259241). Further: nearly all actives have a fitted effect of over 40% in size. Further: potency means the concentration at half of the fitted maximal effect. In outline:
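Viability in VM7Luc4E2 cells after 22 hr compound exposure under 0.1 nM 17beta-estradiol stimulation, by CellTiter-Fluor.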

Assay [10] is described as follows: qHTS assay to identify small molecule antagonists of the androgen receptor (AR) signaling pathway using the MDA cell line in the presence of 0.5 nM R1881 - cell viability counter screen (AID 1259242). Further: nearly all actives have a fitted effect of over 45% in size. In outline:
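MDA-kb2 cells (human breast carcinoma, stably carrying MMTV-luciferase reporter) were exposed to compounds with 0.5 nM R1881 (final) for 16 hr at 37C, 0% CO2; viability then read as live-cell protease fluorescence (CellTiter-Fluor, 30 min) in the same wells.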

Assay [11] deals with Estrogen receptor (Homo sapiens) (UniProt P03372). Description: qHTS assay to identify small molecule antagonists of the estrogen receptor alpha (ER-alpha) signaling pathway using the BG1 cell line in the presence of 0.1 nM 17-beta-estradiol (AID 1259244). Further: nearly all actives have a fitted effect of over 50% in size. Further: potency means the concentration at half of the fitted maximal effect. In outline: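 VM7Luc4E2 cells (endogenous full-length ER-alpha, stable 4xERE-luciferase) were grown 5 days in phenol red-free medium with charcoal-stripped FBS, then exposed 22 h at 37C to compounds plus 0.1 nM (final) 17beta-estradiol; ONE-Glo luminescence read-out.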

A short description of assay [12]: qHTS assay to identify small molecule phospholipidosis (PLD) inducers (AID 1259344; active means well fitted curve in the direction sought with a large enough effect; an effect the other way counts as inactive or inconclusive). The method in brief:
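HepG2 cells, 900/well, treated with compound plus LipidTOX Red for 24 h at 37 C; amiodarone positive and DMSO negative controls. Fixed with paraformaldehyde/Hoechst, then high-content imaging scored LipidTOX pit count and integrated intensity per well and per cell.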

A short description of assay [13]: qHTS assay to identify small molecule HDAC inhibitors (AID 1259364). Further: nearly all actives have a fitted effect of over 45% in size. Further: potency means the concentration at half of the fitted maximal effect. In outline: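 Wild-type HCT-116 cells were plated overnight, exposed to compounds for 2 h at 37 °C, then given HDAC-Glo class I/II luminogenic reagent for 30 min at room temperature before luminescence was read.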
Assay [14] is described as follows: qHTS assay to identify small molecule HDAC inhibitors - cell viability counter screen (AID 1259365). The method in brief: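 Cytotoxicity was gauged in wild-type HCT-116 cells after a brief 2hr treatment with DMSO-dissolved compounds at 37C and 5% CO2, using CellTiter-Glo luminescence developed for 30min at room temperature.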
Assay [15] in a line: qHTS assay to identify small molecule agonists of the sonic hedgehog signaling (Shh) pathway - cell viability counter screen (AID 1259366). Further: nearly all actives have a fitted effect of over 50% in size. Further: potency means the concentration at half of the fitted maximal effect. In outline:
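Stable Gli1-Luc NIH/3T3 clone, 2,000 cells/well. Compound exposure 24hr at 37C. Read-out: CellTiter-Fluor fluorescence.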

A short description of assay [16]: qHTS assay to identify small molecule antagonists of the sonic hedgehog signaling (Shh) pathway - cell viability counter screen (AID 1259367). Further: nearly all actives have a fitted effect of over 55% in size. Further: potency means the concentration at half of the fitted maximal effect. The method in brief:
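NIH/3T3-derived Gli1-Luc reporter cells, 2,000/well, plated 4 hr before compound addition, then stimulated with conditioned medium for 24 hr at 37C. Viability measured in the same wells by CellTiter-Fluor fluorescence, reagent added at 23 hr for 1 hr.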

The nature of assay [17]: qHTS assay to identify small molecule agonists of the sonic hedgehog signaling (Shh) pathway (AID 1259368; calls by dose curve; further: series mostly up to about 92 µM; nearly all actives have a fitted effect of over 15% in size). The method in brief: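 NIH/3T3-derived 3T3Gli1-Luc cells carrying a stably integrated Gli1 response element–firefly luciferase reporter were plated, left 4 hr at 37 C, then given compounds in DMSO for 24 hr. Luminescence was read 30 min after adding luciferase reagent.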

Assay [18] can be described thus: qHTS RealTime-Glo MT Cell Viability Assay in HepG2 cells - 0 hour (AID 1224889). Further: nearly all actives have a fitted effect of over 50% in size. Further: potency means the concentration at half of the fitted maximal effect. The method in brief: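 HepG2 cells (600/well) were dispensed with RealTime-Glo reagents, incubated 5 h at 37 °C, then treated with compounds in DMSO for up to 40 h. Nonlytic NanoLuc luminescence reflecting viable cells was read at each stated time point.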
The target in assay [19] is Androgen receptor (Homo sapiens) (UniProt P10275). Description: qHTS assay to identify small molecule antagonists of the androgen receptor (AR) signaling pathway using the MDA cell line in the presence of 0.5 nM R1881 (AID 1259243). Further: nearly all actives have a fitted effect of over 50% in size. The method in brief:
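MDA-kb2 human breast carcinoma cells carrying an MMTV-luciferase reporter (AR- and GR-responsive) were plated, rested 5 hr at 37C, dosed with compounds, then stimulated with 0.5 nM R1881 (final) for 16 hr; luminescence was read after ONE-Glo.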

Estrogen receptor (Homo sapiens), sequence (P03372 whole entry, looked up): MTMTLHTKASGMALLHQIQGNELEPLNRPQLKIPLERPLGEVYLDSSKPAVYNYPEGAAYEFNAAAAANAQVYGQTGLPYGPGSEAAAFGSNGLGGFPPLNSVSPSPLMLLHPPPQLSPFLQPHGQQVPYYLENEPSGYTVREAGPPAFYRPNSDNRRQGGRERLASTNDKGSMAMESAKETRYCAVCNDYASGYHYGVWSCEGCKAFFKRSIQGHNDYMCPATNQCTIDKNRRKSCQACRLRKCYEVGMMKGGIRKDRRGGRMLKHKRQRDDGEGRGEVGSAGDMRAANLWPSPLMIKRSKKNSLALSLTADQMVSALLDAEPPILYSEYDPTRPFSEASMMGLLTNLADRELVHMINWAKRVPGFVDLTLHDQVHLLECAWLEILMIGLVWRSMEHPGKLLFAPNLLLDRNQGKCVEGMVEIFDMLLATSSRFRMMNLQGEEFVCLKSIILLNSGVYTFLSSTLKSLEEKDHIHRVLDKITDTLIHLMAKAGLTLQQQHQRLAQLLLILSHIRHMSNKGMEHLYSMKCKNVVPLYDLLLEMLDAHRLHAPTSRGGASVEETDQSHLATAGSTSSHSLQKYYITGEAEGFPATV
Androgen receptor (Homo sapiens), sequence (P10275 whole entry, looked up): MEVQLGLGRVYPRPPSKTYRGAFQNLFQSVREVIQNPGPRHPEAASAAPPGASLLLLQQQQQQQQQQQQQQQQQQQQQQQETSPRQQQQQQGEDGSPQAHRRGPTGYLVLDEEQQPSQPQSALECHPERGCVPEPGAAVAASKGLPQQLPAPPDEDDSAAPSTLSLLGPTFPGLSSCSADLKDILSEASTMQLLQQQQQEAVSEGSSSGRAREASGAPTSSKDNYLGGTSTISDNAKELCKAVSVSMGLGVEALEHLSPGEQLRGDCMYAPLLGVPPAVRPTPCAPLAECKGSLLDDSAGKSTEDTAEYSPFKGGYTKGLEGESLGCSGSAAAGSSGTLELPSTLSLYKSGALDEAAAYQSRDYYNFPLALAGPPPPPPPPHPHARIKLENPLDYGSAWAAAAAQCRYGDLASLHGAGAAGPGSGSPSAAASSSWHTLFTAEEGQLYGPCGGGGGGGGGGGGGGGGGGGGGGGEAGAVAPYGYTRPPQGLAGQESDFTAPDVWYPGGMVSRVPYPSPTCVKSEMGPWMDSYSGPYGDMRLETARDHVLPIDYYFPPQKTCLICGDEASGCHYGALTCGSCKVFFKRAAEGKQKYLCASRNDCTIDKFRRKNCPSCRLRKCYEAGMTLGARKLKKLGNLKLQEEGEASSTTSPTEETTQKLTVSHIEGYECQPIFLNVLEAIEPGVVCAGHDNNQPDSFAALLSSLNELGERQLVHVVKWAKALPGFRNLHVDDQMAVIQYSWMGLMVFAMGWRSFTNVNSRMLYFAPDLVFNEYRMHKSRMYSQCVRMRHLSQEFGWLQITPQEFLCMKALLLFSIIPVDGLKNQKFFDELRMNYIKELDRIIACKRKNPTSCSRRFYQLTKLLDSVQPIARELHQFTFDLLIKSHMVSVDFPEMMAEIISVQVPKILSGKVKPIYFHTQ

Consider `NC(=O)c1cnccn1`, for which the Potency entry in [1], in assay [2], in assay [3], in assay [4], in assay [5] and in assay [6] was “inactive” throughout. The Potency result in assay [7], in [8], in assay [9], in [10], in assay [11] and in assay [13] was “inactive” throughout. In addition, the Potency result in [15] and in assay [16] was “inactive” each time. The outcome in assay [12], in assay [14] and in assay [17] was inactive.
As for `Cc1cn([C@H]2C[C@H](N=[N+]=[N-])[C@@H](CO)O2)c(=O)[nH]c1=O`, the Potency result in assay [1], in [2], in [3], in assay [4], in assay [5] and in assay [6] was “inactive” each time. Further, the Potency entry in [7], in [8], in assay [9], in assay [10], in assay [11] and in [13] was “inactive” in each case. In addition, in [15], the Potency result was “inactive”. The result in assay [12], in assay [14] and in assay [17] was inactive. Besides, the Potency in assay [16] was 70.5 µM (active) and inactive.
As to `O=S(=O)(O)NC1CCCCC1`, the Potency entry in assay [1], in [2], in assay [3], in assay [4], in [5] and in assay [6] was “inactive” in each case. For the same molecule, the Potency result in assay [7], in [18], in [8], in [9], in assay [13] and in [15] was “inactive” in each case. Also, the Potency result in assay [16] was “inactive”. Further, the outcome in assay [12], in assay [14] and in [17] was inactive.
With `O=C(O)c1cc(N=Nc2ccc(S(=O)(=O)Nc3ccccn3)cc2)ccc1O`, the Potency result in assay [1], in assay [2], in assay [3], in assay [4], in [5] and in assay [6] was “inactive” in each case. Further, the Potency result in assay [7] and in assay [8] was “inactive” each time. Further, the Potency is 11 µM (active) and 21.9 µM (active) in assay [18]; 24.4 µM (active) and 30.6 µM (active) in [9]; 27.3 µM (active) in assay [13]; 21.8 µM (active) and 24.3 µM (active) in [15]; 21.8 µM (active) and 27.3 µM (active) in assay [16]. Besides, the result in assay [12], in assay [14] and in assay [17] was inactive.
Turning to `O=c1cc[nH]c(=S)[nH]1`, the Potency result in assay [1], in assay [2], in assay [3], in assay [4], in assay [5] and in [6] was “inactive” throughout. The Potency result in assay [7], in [18], in assay [8], in assay [9], in assay [11] and in assay [13] was “inactive” throughout. Moreover, the Potency entry in assay [15] and in [16] was “inactive” throughout. Besides, the result in assay [12], in [14] and in assay [17] was inactive.
Turning to `Nc1ccc(S(=O)(=O)Nc2nccs2)cc1`, the Potency entry in assay [1] is “inactive and 43.6 µM (active)”; in assay [2] it was “inactive and 43.6 µM (active)”; in assay [3], “inactive and 43.6 µM (active)”; in assay [4], “inactive and 49 µM (active)”; in assay [8], “inactive and 43.6 µM (active)”. The Potency entry in assay [5], in assay [6], in assay [9], in assay [11], in assay [13] and in [15] was “inactive” in each case. The Potency result in [16] was “inactive”. Besides, the molecule was classed as inactive in assay [12], in [14] and in assay [17].
In the case of `Cc1ccc(C)c(OCCCC(C)(C)C(=O)O)c1`, the Potency entry in [1], in [2], in assay [3], in assay [4], in [5] and in assay [6] was “inactive” each time. The Potency result in assay [7], in [8], in assay [9], in assay [10], in [19] and in assay [11] was “inactive” throughout. Further, the Potency entry in [13], in assay [15] and in [16] was “inactive” in each case. In addition, the result in assay [12], in [14] and in assay [17] was inactive.
For `N=C(N)c1ccc(OCCCCCOc2ccc(C(=N)N)cc2)cc1`, the Potency entry in assay [1], in assay [2], in assay [4], in assay [6], in [7] and in [18] was “inactive” in each case. Moreover, the Potency entry in assay [8], in [9], in [10], in assay [15] and in [16] was “inactive” in each case. For the same molecule, the Potency in assay [3] was 48.8 µM (active) and inactive; in [5] it was 19.4 µM (active) and 18.6 µM (active); in assay [11] it was 13.6 µM (active) and 18.5 µM (active); in assay [13] it was 8.59 µM (active) and 9.26 µM (active). For the same molecule, the result in [12], in assay [14] and in assay [17] was inactive.
